Sampled rows, rich in hits. Any-hit rate of the full collection: about 10%.
NPR1 antag – blocks ANP-stimulated signaling of human Npr1 receptor | P16066 | HEK293 hNpr1 GloSensor cGMP, ANP-stimulated luminescence | Potency, µM (doses to about 46.3 µM), actives largely listed as inhibitors | actives 1.6% (n = 76,000) | AID 1347048; calls by dose curve; note: nearly all actives have a fitted effect of over 60% in size
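HEK293 cells stably expressing human Npr1 and cGMP GloSensor pGS-40F, loaded 2 h with 2% GloSensor reagent, given compound 30 min at room temperature. Luminescence read before and 20 min after 0.1 nM hNppA.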
GPT2 inh – blocks human glutamate pyruvate transaminase 2; Recombinant GPT2, coupled pyruvate oxidase/HRP Amplex Red fluorescence; Potency, µM (doses to about 57.7 µM), most hits filed as inhibitors; actives 0.25% (n = 100,000); AID 1671188; note: nearly all actives have a fitted effect of over 60% in size
Target sequence (Q8TD30 whole entry, looked up): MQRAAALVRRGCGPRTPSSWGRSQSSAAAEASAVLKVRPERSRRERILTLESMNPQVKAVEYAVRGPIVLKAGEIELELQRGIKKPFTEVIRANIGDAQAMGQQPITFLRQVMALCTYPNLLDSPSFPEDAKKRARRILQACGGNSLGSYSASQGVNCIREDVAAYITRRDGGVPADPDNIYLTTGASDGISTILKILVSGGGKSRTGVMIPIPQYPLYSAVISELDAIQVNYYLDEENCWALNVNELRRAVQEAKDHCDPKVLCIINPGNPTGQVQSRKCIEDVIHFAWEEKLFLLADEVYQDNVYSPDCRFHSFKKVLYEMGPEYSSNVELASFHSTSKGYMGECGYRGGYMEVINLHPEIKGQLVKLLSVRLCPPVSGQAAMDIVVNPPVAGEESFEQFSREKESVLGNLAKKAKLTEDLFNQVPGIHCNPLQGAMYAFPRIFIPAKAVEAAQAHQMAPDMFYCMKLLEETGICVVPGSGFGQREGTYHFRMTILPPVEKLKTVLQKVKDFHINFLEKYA
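GPT2 10ng/uL, a-KG 250uM, L-Ala 2mM, HEPES pH7.5 + 0.0001% Tween; 30 min RT. Then Amplex mix (PO/HRP/ThPP), 30 min RT dark, fluorescence. AOA 50uM used as positive control.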
HEK cytotox – HEK 293 cell cytotoxicity; HEK 293 viability, ATP luminescence (CellTiter-Glo), 48-72 h; Potency, µM (series often up to 115 µM), most hits filed as inhibitors; actives 6.6% (n = 94,000); note: nearly all actives have a fitted effect of over 60% in size
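CellTiter-Glo luminescence (cellular ATP) was read after 48 or 72 hr of compound exposure at 37 degree Celsius. Cells were HEK 293 plated at 250 cells/well.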
NIH3T3 tox – NIH 3T3 cell cytotoxicity; NIH 3T3 viability, CellTiter-Glo ATP luminescence, 48-72 h; Potency, µM (series often up to 96.7 µM), actives largely listed as inhibitors; actives 4.3% (n = 94,000); AID 1345082; note: nearly all actives have a fitted effect of over 55% in size
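Luminescent ATP readout (CellTiter-Glo, 10 min RT) after 48 or 72 hr compound exposure of NIH 3T3 cells seeded at 400 cells/well in 1536-well format; quantitative HTS.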
Luciferase inh – Photinus pyralis luciferase inhibition; P08659; purified P. pyralis luciferase, luminescence, biochemical; Potency, µM (doses to about 115 µM), actives largely listed as inhibitors; actives 2.5% (n = 76,000); AID 1347043; note: nearly all actives have a fitted effect of over 65% in size
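Purified 10nM P. pyralis luciferase with 10uM D-luciferin and 10uM ATP in 50mM Tris acetate pH 7.5, 10mM Mg acetate, 0.01% Tween-20, 0.05% BSA. qHTS titration; luminescence read by CCD imager.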
Of the large screens only hits and unclear results are named; the others gave an inactive call. Unless noted, calls come from the whole dose curve; as a rule, active = well fitted curve in the direction sought with a large enough effect; inconclusive = small, poorly fitted or top-dose-only effect, or another doubt; inactive = no such curve, though single readings can be large; an effect the other way counts as inactive or inconclusive.

O=C(Nc1ccccc1)N1CCCC(C(=O)N2CCC(N3Cc4cccn4C3=O)CC2)C1 (stereo not given)	none (no result: NPR1 antag, Luciferase inh)
O=C(c1cccc(F)c1)N1CCCC(c2noc(COc3ccccc3F)n2)C1 (stereo not given)	HEK cytotox 71µM, NIH3T3 tox inconclusive
CC1=C[C@@H](CNS(C)(=O)=O)[C@H](C(C)C)C[C@H]1Cc1nc2ccc(F)cc2[nH]1	NPR1 antag inconclusive, HEK cytotox 89µM, NIH3T3 tox inconclusive
CC(C)C[C@@H]1N[C@H](C(=O)N2CCCC2)Cc2cn(Cc3nccn3C)c3cccc1c23	HEK cytotox inconclusive
COc1ccc(C(=O)NCCn2ccn3nc(-c4cc(C)ccc4C)cc3c2=O)c(OC)c1	HEK cytotox 40µM, NIH3T3 tox inconclusive
COc1ccc(C(=O)N2CC(Oc3ccccc3-c3nc(-c4ccccc4)no3)C2)cc1	HEK cytotox 28µM, NIH3T3 tox 32µM, Luciferase inh inconclusive
O=C(c1ccccc1)N1CCC(NCCOc2ccccc2F)CC1	none
Cn1nccc1-c1ccc2ncn(-c3ccc(F)cc3F)c(=O)c2n1	HEK cytotox 63µM, NIH3T3 tox inconclusive
O=C(O)c1ccc(CN2CCOC[C@H]2c2ncc(-c3ccc(Cl)s3)[nH]2)cc1	none
Cc1cccc(NC(=O)N2CCCCC2c2nc(-c3cccnc3)n[nH]2)c1 (stereo not given)	none (no result: NPR1 antag, Luciferase inh)
O=C(c1ccccc1F)N1CCCC2(C1)C(=NC1CCCC1)NC(=O)N2c1cccnc1 (stereo not given)	none (no result: NPR1 antag, Luciferase inh)
O=C(c1cccc2[nH]ccc12)N1CCC(n2cc(-c3nc(-c4ccccc4)no3)nn2)C1 (stereo not given)	NPR1 antag 11µM, HEK cytotox inconclusive, NIH3T3 tox inconclusive, Luciferase inh inconclusive
Cc1nc2cccnc2n1CC1CCCN(S(=O)(=O)c2ccccc2F)C1 (stereo not given)	HEK cytotox inconclusive, NIH3T3 tox inconclusive
CC(C)Oc1ccc(CN2CCC(CO)(CN3CCCC3)CC2)cc1Cl	HEK cytotox 25µM, NIH3T3 tox 32µM
CC1=C[C@@H](CNC(=O)Cn2cnnn2)[C@H](C(C)C)C[C@H]1Cc1nc2ccncc2[nH]1	HEK cytotox inconclusive
Cc1oc(-c2cccc(Cl)c2)nc1CN1CCN(C(=O)N(C)C)CC1	HEK cytotox inconclusive
O=C(NC1CCN(c2cc(-c3ccc(F)cc3)[nH]n2)CC1)c1c[nH]c2ccccc12	HEK cytotox inconclusive, NIH3T3 tox 31.6µM
O=S(=O)(c1ccc2c(c1)CCC2)N1CCCC1Cc1noc(-c2ccccc2)n1 (stereo not given)	HEK cytotox inconclusive, NIH3T3 tox inconclusive (no result: NPR1 antag, Luciferase inh)
CCN1c2cc(C(=O)N3CCN(c4cccc(C)c4)CC3)ccc2C(=O)N2CCCCC21 (stereo not given)	HEK cytotox inconclusive, NIH3T3 tox inconclusive
COCCN1C(=O)c2ccccc2C(C(=O)N2CCN(c3ccccc3)CC2)C12CCCC2 (stereo not given)	HEK cytotox inconclusive
COCC(=O)NC1CCN(c2nccc(Nc3ccccc3F)n2)CC1	HEK cytotox inconclusive, NIH3T3 tox inconclusive (no result: NPR1 antag, Luciferase inh)
CC1=C[C@@H](CNC(=O)Cn2cnnn2)[C@H](C(C)C)C[C@H]1Cc1nc2ccccc2n1C	NPR1 antag inconclusive, HEK cytotox inconclusive, NIH3T3 tox 89.1µM
O=C(c1coc(COc2ccc(F)cc2Cl)n1)N1CCCCO1	HEK cytotox inconclusive, Luciferase inh 35µM
c1ccc(CN2CCC[C@H]2c2nc(-c3ccc(OC4CCCCC4)nc3)no2)nc1	NPR1 antag inconclusive, HEK cytotox 63µM, NIH3T3 tox 45µM, Luciferase inh inconclusive
CC(c1cccs1)N(C)C(=O)Nc1ccc(Cl)cc1 (stereo not given)	HEK cytotox inconclusive, NIH3T3 tox 79µM, Luciferase inh 45µM
CN1CCC2(C1)CN(CC1CC1)c1ccc(C(=O)NCC3CC3)cc12 (stereo not given)	HEK cytotox inconclusive, NIH3T3 tox inconclusive
O=C(NCc1cccc(F)c1)C1CCN(C(=O)c2ncn3c2COC(c2ccc(F)cc2)C3)CC1 (stereo not given)	Luciferase inh 32µM
Cc1cccc(C(=O)NC2CCCN(Cc3ccc(-c4cc(C)cc(C)c4)cc3)C2)c1 (stereo not given)	HEK cytotox 39.8µM, NIH3T3 tox inconclusive (no result: NPR1 antag, Luciferase inh)
O=C(NCc1ccc(F)cc1F)C1CCN(C(=O)c2ncn3c2COC(c2ccccc2)C3)CC1 (stereo not given)	Luciferase inh 35µM
COc1cccc(C(=O)NC2CCN(C(=O)c3ccc(-c4ccccc4OC)cc3)CC2)c1	HEK cytotox inconclusive, NIH3T3 tox inconclusive (no result: NPR1 antag, Luciferase inh)
N#Cc1cccc(-c2c(C(=O)NCCN3CCOCC3)nc3sccn23)c1	none (no result: NPR1 antag, Luciferase inh)
CC(C)c1ccc(CN2CC[C@@H]3OCC(=O)N(Cc4ccccc4)[C@H]3CC2)cc1	NPR1 antag inconclusive, HEK cytotox 32µM, NIH3T3 tox 35µM
Cn1ncc2c(C(=O)NCc3ccc(F)cc3)cc(-c3ccccc3F)nc21	NIH3T3 tox inconclusive (no result: NPR1 antag, GPT2 inh, Luciferase inh)
O=C1COC2(CCN(S(=O)(=O)c3ccc(-c4ccc5cccnc5c4)cc3)CC2)CN1C1CC1	none (no result: NPR1 antag, HEK cytotox, NIH3T3 tox, Luciferase inh)
CN1C[C@@H](NC(=O)c2cnccn2)C[C@H]1c1nc(-c2ccc(OC(F)(F)F)cc2)no1	GPT2 inh inconclusive, HEK cytotox 89.1µM, NIH3T3 tox inconclusive
COCCN1Cc2nc(Nc3ccc(F)c(Cl)c3)ccc2OCC1=O	HEK cytotox 100µM, NIH3T3 tox inconclusive
Cc1ccccc1C(=O)N1CCC2(CC1)Cc1ccccc1NC2=O	HEK cytotox 35µM, NIH3T3 tox inconclusive
O=C(CNC(=O)c1cccc(-c2ccsc2)c1)NCc1cccc(F)c1	HEK cytotox inconclusive (no result: NPR1 antag, Luciferase inh)
O=C1CCN(C(=O)COc2ccc(F)cc2)CCCC(c2nc(-c3ccccc3)no2)CCN1 (stereo not given)	HEK cytotox inconclusive, NIH3T3 tox inconclusive
CNC(=O)c1cc(-c2ccc(OC)c(OC)c2)cc2c1OCCN2Cc1cccnc1	NIH3T3 tox 22µM
CN(CCc1noc(C2CN(Cc3ccc(Cl)c(F)c3)C2)n1)S(C)(=O)=O	HEK cytotox 39.8µM, NIH3T3 tox inconclusive
COCCOC(=O)C1=C(C)N=C2SC=C(CC(=O)N3CCCCC3C)N2C1c1ccccc1 (stereo not given)	HEK cytotox 35µM
COc1cccc(N2CCN(C(=O)c3ccc4c(c3)N(C)C3CCCCCN3C4=O)CC2)c1 (stereo not given)	HEK cytotox 50µM
O=C(c1cc(F)ccc1F)N1CCCC(Cc2nncn2CC2CC2)C1 (stereo not given)	none
Cc1ccc(NC(=O)CN2C(=O)NC(c3ccc(Cl)cc3)C3=C2COC3=O)cc1Cl (stereo not given)	NPR1 antag inconclusive, HEK cytotox 32µM, NIH3T3 tox 28µM, Luciferase inh inconclusive
CCOc1ccc(C2Cn3nnc(-c4nc(-c5ccccc5)no4)c3CO2)cc1 (stereo not given)	Luciferase inh 8.91µM
